Assay results published in PubChem BioAssay (NCI).
Values joined by “and” are separate entries in the source; they are usually repeats but may differ in a detail not shown here. Identical values can stand only once. About 79,000 compounds went through this panel and 15% of them were active in at least one assay; those are over-represented in the sample as a whole. No stated cut-off is given here; in the data, active means growth inhibition above about 70%; inactive means the rest.

Legend:
[1] = NCI Yeast Anticancer Drug Screen. Data for the rad50 strain (AID 155);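 further: 0% = growth of vehicle-only cultures of the same strain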; conditions: S. cerevisiae rad50 strain growth inhibition, active compounds read high; at 50.0 µM unless noted
How it was run: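 Genetically altered yeast (DNA repair pathway); compound treatment; growth inhibition vs vehicle ctrl.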

[2] = NCI Yeast Anticancer Drug Screen. Data for the mec2-1 strain (AID 157); conditions: S. cerevisiae mec2-1 strain, active compounds read high; at 50.0 µM unless noted
How it was run: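 Mutant yeast (mec2-1) grown with compound; growth inhibition relative to vehicle control reported.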

[3] = NCI Yeast Anticancer Drug Screen. Data for the sgs1 mgt1 strain (AID 161);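 further: 0% = growth of cultures given vehicle only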; conditions: S. cerevisiae sgs1 mgt1 strain, active compounds read high; at 50.0 µM unless noted
How it was run: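 Percent growth inhibition was derived by comparing compound-exposed mutant yeast with vehicle-exposed cultures. The strain carries alterations in DNA damage repair.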

[4] = NCI Yeast Anticancer Drug Screen. Data for the cln2 rad14 strain (AID 165);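 further: 0% = growth equal to vehicle treated cultures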; conditions: S. cerevisiae cln2 rad14 strain, active compounds read high; at 50.0 µM unless noted
How it was run: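 Readout is yeast growth inhibition versus vehicle-treated controls, using a strain with cln2 and rad14 alterations exposed to compound.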

[5] = NCI Yeast Anticancer Drug Screen. Data for the bub3 strain (AID 167); conditions: S. cerevisiae bub3 mutant strain, active compounds read high; at 50.0 µM unless noted
How it was run: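 Yeast carrying a defined mutation is treated with each compound, and growth is compared with that of vehicle-exposed cells to give inhibition.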

[6] = NCI Yeast Anticancer Drug Screen. Data for the mlh1 rad18 strain (AID 175); conditions: S. cerevisiae mlh1 rad18 strain growth inhibition, active compounds read high; at 50.0 µM unless noted
How it was run: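 Genetically defined yeast (DNA repair-deficient) exposed to compounds; growth inhibition determined relative to vehicle.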

Measured: growth inhibition

CS(=O)(=O)c1cccc(C(=O)O)c1
inactive: [1] 12.4% | [2] 7.65% | [3] 4.05% | [4] -16.1% | [5] 1.35% | [6] -18%

COc1cccc(NC(=O)NCCCl)c1OC
inactive: [1] -1.2% | [2] 11.8% | [3] 11.6% | [4] 41% | [5] -3.8% | [6] 22.4%

C[C@H]1/C(=C/C(=O)OCCN(C)C)CC[C@H]2[C@H]1C(=O)C[C@H]1C(C)(C)[C@@H](O)CC[C@]21C
inactive: [1] 1.2% | [2] -1.75% | [3] -0.55% | [4] 13.8% | [5] 15.9% | [6] -34.1%

Cc1ccc(=O)[nH]n1
inactive: [1] -3.25% and -31.6% | [2] -21.7% and -16.3% | [3] -9.8% and -17.8% | [4] -8.35% and -28.9% | [5] -16.1% and -27.5% | [6] 3.75% and -20%

COc1cc2c3c([nH]c2c(OC)c1OC)CCN(Cc1ccccc1)C3
inactive: [1] -27.7% | [2] -15.1% | [3] -10.2% | [4] 6.1% | [5] -0.7% | [6] 10.8%

OCCCC(O)CCC(O)CCC(O)CCCO (stereo not given)
inactive: [1] -4% | [2] -20.1% | [3] 9.15% | [4] 9.5% | [5] -22.8% | [6] 5.15%

O=C(OCC(OC(=O)c1ccccc1)C1OCOC2COCOC21)c1ccccc1 (stereo not given)
inactive: [1] 3.35% | [2] -1.3% | [3] -5.6% | [4] -24.2% | [5] 0.45% | [6] 11.4%

Cc1ccc(S(=O)(=O)OC2C(OCc3ccccc3)OC(CO)C2O)cc1 (stereo not given)
inactive: [1] -6% | [2] 6.65% | [3] -9.2% | [4] 15.3% | [5] -0.6% | [6] -9.15%

C=C(c1ccccc1)C1ON(C)CCc2cc(OC)c(OC)cc21 (stereo not given)
inactive: [1] 3.65% | [2] 15.4% | [3] 14.3% | [4] 5.85% | [5] 33.6% | [6] 5.45%

C[Si](C)(C)Cn1cccc1
inactive: [1] -7.5% | [2] 8.9% | [3] 5% | [4] -37.6% | [5] -1.15% | [6] -8.85%

COc1ccc(C=Nc2ccccc2C(=O)O)cc1
inactive: [1] 0.2% | [2] 7.1% | [3] 0.65% | [4] -41.9% | [5] 24.3% | [6] 5.9%

COC1=CC(=O)CC(C)C12Oc1c(Cl)c(OC)cc(OC)c1C2=O (stereo not given)
inactive: [1] 2% | [2] -14.5% | [3] 20% | [4] 13.4% | [5] 67.1% | [6] 17.9%

CC(C)(O)C#CC(C)(C)O
inactive: [1] 1.1% | [2] -7.7% | [3] -10.7% | [4] 0.25% | [5] 5.65% | [6] -11.7%

Cc1ccc(OCC(=O)N2N=C(c3ccccc3)CC2(O)c2ccccc2)cc1 (stereo not given)
inactive: [1] -7.6% | [2] -41.9% | [3] -30.6% | [4] -15.6% | [5] 0% | [6] -24.2%

C=C1c2nc3ccccc3n2C=C(c2ccc(C)cc2)N1c1ccc(C)cc1
inactive: [1] 24.6% | [2] 18% | [3] 16.2% | [4] 25% | [5] 11.2% | [6] 29.8%

NCCCCCCCCCCN
inactive: [1] -22.9% | [2] -5.1% | [3] -5.9% | [4] -29.4% | [5] -35.7% | [6] -11.9%

Cc1ccc(C(=O)OCC(C)C)s1
inactive: [1] -6.6% | [2] 1.35% | [3] -25.8% | [4] -40.8% | [5] -6.55% | [6] 13.4%

CCOC(=O)Cc1nc2nn(Cc3ccccc3)cc2c(=O)[nH]1
inactive: [1] -48.8% | [2] -63.9% | [3] -7% | [4] 0.65% | [5] -10.9% | [6] -19.8%

Cc1cc(=O)oc2nn(CCO)c(C)c12
inactive: [1] -35.3% | [2] -17.6% | [3] -10.1% | [4] -41.9% | [5] -10.6% | [6] -13.7%

CCOc1ccc(N=Nc2c(O)n(-c3ccc(Cl)cc3)c(=S)n(-c3ccccc3)c2=O)cc1
inactive: [1] -15.2% | [2] 2.5% | [3] 7.85% | [4] -0.15% | [5] 32.5% | [6] 26.4%
